Assay [1] has as its target Glucocorticoid receptor (Homo sapiens) (UniProt P04150). Nature of the assay: qHTS assay for small molecule agonists of glucocorticoid receptor signaling (AID 588532; active means well fitted curve in the direction sought with a large enough effect in the signal ratio, with a control signal flat; the % refers to the signal ratio;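 further: 100% = dexamethasone at 0.1 µM and 0% = DMSO only wells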). As to conditions: HeLa MMTV-bla, beta-lactamase ratio, agonist, 18 h; stronger effect = higher value; percent of dexamethasone control, DMSO zero. The gist of the method: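 Quantitative HTS using CellSensor MMTV-bla HeLa cells in charcoal/dextran-treated serum; compounds tested up to 92 uM. After 18 h at 37 C, CCF4 dye reported reporter induction.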
On the technique in general: Quantitative high-throughput screening tests each substance at several concentrations.

Assay [2] has the same target. Nature of the assay: qHTS assay for small molecule antagonists of glucocorticoid receptor signaling (AID 588533; active means well fitted inhibition curve with a large enough effect in the signal ratio, with a control signal flat, not every such curve was filed as active; the % refers to the signal ratio;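 further: cells stimulated with 2 nM dexamethasone as agonist; on the % scale 0 is the no-effect control and ±100 the full control effect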). The following applies: HeLa MMTV-bla, GRE beta-lactamase ratio, antagonist mode, 18 h; series mostly up to 76.8 µM. The procedure, abridged: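 Antagonist-mode qHTS: compound titrations added to GRE-bla HeLa cells, then dexamethasone 2 nM final; 18 h, 37 C. CCF4 FRET fluorescence normalized to dexamethasone and DMSO; IC50 from Hill fit.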

Assay [3] in a line: qHTS assay for small molecule antagonists of peroxisome proliferator-activated receptor delta signaling (AID 588535; active means well fitted inhibition curve with a large enough effect in the signal ratio, with a control signal flat, not every such curve was filed as active; the % refers to the signal ratio;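 on max response: cells co-treated with a PPAR-delta agonist as stimulator during compound exposure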). As to conditions: HEK293T PPARd-UAS-bla, beta-lactamase FRET ratio, 18 h; 460 nm channel. The gist of the method:
(§1)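 HEK293T PPAR-delta-UAS-bla cells, 4000/well, 2% charcoal/dextran FBS; 5 h 37 C; cpd titration; 18 h 37 C; CCF4 2 h RT; FI 460/530 nm; Hill fit → IC50, efficacy.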

The target of assay [4] is Peroxisome proliferator-activated receptor delta (Homo sapiens) (UniProt Q03181). Described as above. As to conditions: HEK293T PPARd-UAS-bla, beta-lactamase FRET ratio, 18 h; series mostly up to 76.7 µM. The gist of the method: as §1
Sequence of Peroxisome proliferator-activated receptor delta (Homo sapiens) (Q03181 whole entry, looked up): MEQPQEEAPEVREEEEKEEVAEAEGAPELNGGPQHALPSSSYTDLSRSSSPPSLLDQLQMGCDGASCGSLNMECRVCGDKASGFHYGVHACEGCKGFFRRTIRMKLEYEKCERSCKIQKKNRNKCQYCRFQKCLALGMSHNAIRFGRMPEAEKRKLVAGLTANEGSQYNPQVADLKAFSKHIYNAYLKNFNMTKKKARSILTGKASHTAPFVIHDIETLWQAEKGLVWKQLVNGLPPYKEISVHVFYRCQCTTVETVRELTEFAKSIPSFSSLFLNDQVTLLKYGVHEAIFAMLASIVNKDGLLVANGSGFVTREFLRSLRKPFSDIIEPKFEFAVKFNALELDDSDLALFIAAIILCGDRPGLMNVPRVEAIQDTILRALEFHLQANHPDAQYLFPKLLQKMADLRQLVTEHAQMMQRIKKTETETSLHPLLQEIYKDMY
In assay [5] the target is Peroxisome proliferator-activated receptor gamma (Homo sapiens) (UniProt P37231). In words: qHTS assay for small molecule agonists of peroxisome proliferator-activated receptor gamma signaling (AID 588536; active means well fitted curve in the direction sought with a large enough effect in the signal ratio, with a control signal flat, not every such curve was filed as active; the % refers to the signal ratio;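 further: 0% = DMSO basal wells and 100% = rosiglitazone at 2 µM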). As to conditions: HEK293 PPARg-UAS-bla, beta-lactamase ratio, 16 h, percent of rosiglitazone response, DMSO as zero; series mostly up to 76.7 µM. The gist of the method: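 GeneBLAzer PPAR-gamma-UAS-bla HEK293 cells in 1% charcoal/dextran-treated FBS medium were treated 16 h at 37 C with compounds. Beta-lactamase activity was read by CCF4 ratio (460/530 nm). Response was normalized to 2 uM rosiglitazone (100%) and DMSO, then Hill-fitted for EC50 and efficacy.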
Sequence of Peroxisome proliferator-activated receptor gamma (Homo sapiens) (P37231 whole entry, looked up): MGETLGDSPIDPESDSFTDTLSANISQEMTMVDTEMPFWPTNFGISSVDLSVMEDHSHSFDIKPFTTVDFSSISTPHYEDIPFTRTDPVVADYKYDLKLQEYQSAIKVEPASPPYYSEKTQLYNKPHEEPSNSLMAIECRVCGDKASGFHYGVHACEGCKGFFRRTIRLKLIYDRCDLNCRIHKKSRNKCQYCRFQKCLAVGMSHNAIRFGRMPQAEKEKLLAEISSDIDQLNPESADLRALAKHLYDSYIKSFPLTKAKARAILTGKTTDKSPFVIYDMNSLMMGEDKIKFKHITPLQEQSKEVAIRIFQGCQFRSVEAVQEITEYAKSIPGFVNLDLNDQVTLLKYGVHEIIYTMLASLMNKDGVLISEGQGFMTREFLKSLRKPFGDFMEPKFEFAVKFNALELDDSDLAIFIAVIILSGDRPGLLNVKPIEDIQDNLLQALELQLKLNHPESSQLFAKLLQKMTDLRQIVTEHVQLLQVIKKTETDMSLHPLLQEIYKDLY

Assay [6] has the same target. Nature of the assay: qHTS assay for small molecule antagonists of peroxisome proliferator-activated receptor gamma signaling (AID 588537; active means well fitted inhibition curve with a large enough effect in the signal ratio, with a control signal flat, not every such curve was filed as active; the % refers to the signal ratio;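 further: reporter cells co-stimulated with 50 nM rosiglitazone agonist during compound treatment; % of control where 0% means no effect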). The following applies: HEK293 PPARg-UAS-bla, beta-lactamase ratio, antagonist mode; series mostly up to 76.8 µM. The procedure, abridged:
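Antagonist mode, beta-lactamase reporter in HEK293; charcoal/dextran FBS 1%; 3000 cells/well, 37 C 6-6.5 h; cpd titration + rosiglitazone 50 nM final, 16 h 37 C; CCF4, 2 h RT; 460/530 nm; Hill fit → IC50, efficacy.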

Assay [7] is described as follows: qHTS assay for small molecule agonists of retinoid X receptor alpha signaling (AID 588544).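 On activation: 0% = DMSO basal wells and 100% = reference agonist.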 The following applies: HEK293T RXRa-UAS-bla, beta-lactamase reporter, 18 h; 530 nm emission.
The target in assay [8] is Retinoic acid receptor RXR-alpha (Homo sapiens) (UniProt P19793). The description is as above. As to conditions: HEK293T RXRa-UAS-bla, beta-lactamase reporter, 18 h; series mostly up to 76.7 µM.
Sequence of Retinoic acid receptor RXR-alpha (Homo sapiens) (P19793 whole entry, looked up): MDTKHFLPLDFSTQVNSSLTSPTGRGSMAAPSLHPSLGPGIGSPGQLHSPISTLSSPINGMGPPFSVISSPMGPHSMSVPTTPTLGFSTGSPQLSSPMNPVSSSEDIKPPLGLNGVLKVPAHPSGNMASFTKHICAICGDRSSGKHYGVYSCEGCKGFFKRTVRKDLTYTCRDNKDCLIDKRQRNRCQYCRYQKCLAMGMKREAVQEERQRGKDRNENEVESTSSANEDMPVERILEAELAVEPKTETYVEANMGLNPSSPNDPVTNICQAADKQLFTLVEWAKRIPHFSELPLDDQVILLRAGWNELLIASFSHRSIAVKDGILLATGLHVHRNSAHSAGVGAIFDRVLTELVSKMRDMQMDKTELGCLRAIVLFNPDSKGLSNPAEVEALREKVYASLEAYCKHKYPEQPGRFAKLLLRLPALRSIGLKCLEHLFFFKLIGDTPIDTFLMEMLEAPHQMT
Assay [9] addresses Thyroid hormone receptor beta (Homo sapiens) (UniProt P10828). In words: qHTS assay for small molecule agonists of thyroid hormone receptor beta signaling (AID 588545).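 Further: 0% = DMSO only and 100% = 10 nM T3.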 As to conditions: TR-UAS-bla GripTite HEK 293, beta-lactamase ratio, agonist mode, 18 h, percent of T3 response, DMSO as zero; series mostly up to 76.7 µM. The procedure, abridged: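 Efficacy and EC50 values derive from Hill fits of qHTS titration data, normalized to 10 nM T3 and DMSO-only wells. HEK 293 reporter cells were stimulated for 18 hrs at 37 C, with beta-lactamase activity measured by CCF4 fluorescence.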

Assay [10] in a line: qHTS assay for small molecule antagonists of retinoid X receptor alpha signaling (AID 588546; active means well fitted inhibition curve with a large enough effect in the signal ratio, with a control signal flat, not every such curve was filed as active; the % refers to the signal ratio;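 further: cells stimulated with 9-cis-retinoic acid as agonist; on the % scale 0 is the no-effect control and ±100 the full control effect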). The following applies: HEK293T RXRa-UAS-bla, beta-lactamase ratio, antagonist mode; measured here: W530 green channel, cytotoxicity proxy. The procedure, abridged:
(§2)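 Beta-lactamase reporter inhibition, read as CCF4 fluorescence ratio (ex 405, em 460/530 nm) after 2 h at RT. HEK293T UAS-bla cells, 2500/well, were stimulated with 9-cis-RA at 500 or 100 nM final alongside test compound for 18 h at 37 C.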

The target of assay [11] is Thyroid hormone receptor beta (Homo sapiens) (UniProt P10828). Nature of the assay: qHTS assay for small molecule antagonists of thyroid hormone receptor beta signaling (AID 588547; active means well fitted inhibition curve with a large enough effect in the signal ratio, with a control signal flat, not every such curve was filed as active; the % refers to the signal ratio;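 further: cells stimulated with 0.4 nM T3 agonist during compound exposure; on the % scale 0 is the no-effect control and ±100 the full control effect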). As to conditions: TR-UAS-bla HEK293, beta-lactamase ratio, antagonist mode, 18 h. The gist of the method:
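Inhibition of T3-driven (0.4nM final) beta-lactamase reporter activity was measured over 0.59 nM to 92 uM compound after 18 h at 37 C. The cells were GripTite HEK293 TR-UAS-bla in charcoal/dextran-stripped serum, with CCF4 ratio read-out and IC50 from Hill fits.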

For assay [12], the target named is Voltage-gated inwardly rectifying potassium channel KCNH2 (Homo sapiens) (UniProt Q12809). Nature of the assay: qHTS Assay for Small Molecule Inhibitors of the Human hERG Channel Activity (AID 588834; active means well fitted inhibition curve with a large enough effect;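 further: top concentration of the series differs between compounds; on the % scale 0 is the no-effect control and ±100 the full control effect; lower thallium flux fluorescence means stronger hERG block; nearly all actives have a fitted effect of over 50% in size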). The following applies: U2OS BacMam hERG, FluxOR thallium flux fluorescence; series mostly up to 92.2 µM. The gist of the method:
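Blockade is seen as reduced FluxOR thallium-flux fluorescence in U2OS cells expressing hERG from a BacMam construct, in Opti-MEM with 2% FCS. Concentration-response data fitted to the Hill equation for AC50.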

Assay [13] is described as follows: qHTS assay for small molecule agonists of the antioxidant response element (ARE) signaling pathway (AID 651741; active means well fitted activation curve with a large enough effect in the signal ratio; the % refers to the signal ratio; further: % of control where 0% means no effect). As to conditions: HepG2 ARE-bla reporter, beta-lactamase FRET ratio, 16 h; series mostly up to 96 µM. The gist of the method: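 Quantitative HTS in HepG2 cells stably expressing an ARE-beta-lactamase reporter; 16 h compound exposure at 37 C, followed by 2 h room-temperature incubation with LiveBLAzer B/G FRET substrate and fluorescence measurement.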

A short description of assay [14]: qHTS assay for small molecule activators of the p53 signaling pathway (AID 651743; active means well fitted activation curve with a large enough effect in the signal ratio, not every such curve was filed as active; the % refers to the signal ratio; further: % of control where 0% means no effect). As to conditions: HCT-116 p53RE-bla, beta-lactamase FRET ratio, 16 h; stronger effect = higher value. The gist of the method: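 Read-out is fluorescence intensity from the LiveBLAzer B/G FRET substrate, added for 2 hours at room temperature after HCT-116 p53RE-bla cells had been incubated with compounds for 16 hours at 37 C.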

Assay [15] is described as follows: qHTS assay for small molecule activators of the nuclear factor-kappa B (NF-kB) signaling pathway (AID 651749; active means well fitted activation curve with a large enough effect in the signal ratio; the % refers to the signal ratio; further: % of control where 0% means no effect). The following applies: NF-kB-bla ME-180 cells, beta-lactamase FRET ratio, 16 h; stronger effect = higher value. The gist of the method:
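Readout: beta-lactamase reporter driven by an NF-kB response element, detected fluorescently as loss of FRET. Cells were the ME-180 line, treated 16 hr at 37C with pin-transferred compound.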

Assay [16] concerns the target Vitamin D3 receptor (Homo sapiens) (UniProt P11473). Nature of the assay: qHTS assay for small molecule antagonists of vitamin D receptor signaling (AID 588541). As to conditions: HEK293T VDR-UAS-bla, beta-lactamase ratio, antagonist mode; series mostly up to 76.7 µM. The procedure, abridged:
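Antagonist-mode beta-lactamase reporter assay: HEK293T VDR-UAS-bla cells were exposed to titrated compound alongside 1-alpha,25-dihydroxyvitamin D3 at 3 nM final for 16 h. Values were normalized to the 50 nM agonist control and DMSO basal, with IC50 and efficacy from Hill equation fits.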

Assay [17] has the same target. Nature of the assay: qHTS assay for small molecule agonists of vitamin D receptor signaling (AID 588543).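 Further: 0% = DMSO basal and 100% = reference agonist control.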 As to conditions: HEK293T VDR-UAS-bla, beta-lactamase ratio, 16 h; series mostly up to 76.8 µM. The gist of the method: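 Measured: β-lactamase reporter activity (CCF4, 405 nm excitation, 460/530 nm emission) in HEK293T VDR-UAS-bla cells after 16 h compound exposure at 37 °C. Normalization against 50 nM 1α,25-dihydroxyvitamin D3 and DMSO; Hill-fit EC50.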

Assay [18] has as its target Retinoic acid receptor RXR-alpha (Homo sapiens) (UniProt P19793). In words: qHTS assay for small molecule antagonists of retinoid X receptor alpha signaling (AID 588546).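 Further: cells stimulated with 9-cis-retinoic acid as agonist; on the % scale 0 is the no-effect control and ±100 the full control effect.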 The following applies: HEK293T RXRa-UAS-bla, beta-lactamase ratio, antagonist mode. The gist of the method:
as §2

This is an account of results in PubChem BioAssay (NCATS).

“And” between values parts separate entries of the source, which are not always exact repeats. Identical values can stand only once. Records with an inconclusive call do not appear. The source made the active and inactive calls. Unless noted, the call rests on the fitted dose curve.

Sequence of Glucocorticoid receptor (Homo sapiens) (P04150 whole entry, looked up): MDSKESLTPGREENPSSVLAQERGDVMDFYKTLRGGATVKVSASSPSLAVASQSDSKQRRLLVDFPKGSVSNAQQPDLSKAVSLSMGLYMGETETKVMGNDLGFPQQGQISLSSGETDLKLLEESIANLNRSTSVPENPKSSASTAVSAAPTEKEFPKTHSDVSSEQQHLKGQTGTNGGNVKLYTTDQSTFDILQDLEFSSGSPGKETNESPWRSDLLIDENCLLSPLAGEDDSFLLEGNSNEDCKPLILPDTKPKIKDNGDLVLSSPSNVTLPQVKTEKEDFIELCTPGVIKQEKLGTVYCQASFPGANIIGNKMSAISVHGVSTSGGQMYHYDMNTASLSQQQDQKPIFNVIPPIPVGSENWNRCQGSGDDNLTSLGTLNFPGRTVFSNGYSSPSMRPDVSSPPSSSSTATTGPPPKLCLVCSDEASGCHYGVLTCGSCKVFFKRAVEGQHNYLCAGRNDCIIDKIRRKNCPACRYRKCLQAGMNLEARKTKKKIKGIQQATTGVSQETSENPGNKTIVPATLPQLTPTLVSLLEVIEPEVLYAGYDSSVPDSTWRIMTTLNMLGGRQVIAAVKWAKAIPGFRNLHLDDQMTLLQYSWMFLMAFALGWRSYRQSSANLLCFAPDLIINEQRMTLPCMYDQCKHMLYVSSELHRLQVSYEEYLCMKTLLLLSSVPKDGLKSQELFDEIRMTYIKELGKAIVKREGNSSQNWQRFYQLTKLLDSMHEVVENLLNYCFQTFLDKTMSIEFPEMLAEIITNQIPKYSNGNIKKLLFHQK
Sequence of Vitamin D3 receptor (Homo sapiens) (P11473 whole entry, looked up): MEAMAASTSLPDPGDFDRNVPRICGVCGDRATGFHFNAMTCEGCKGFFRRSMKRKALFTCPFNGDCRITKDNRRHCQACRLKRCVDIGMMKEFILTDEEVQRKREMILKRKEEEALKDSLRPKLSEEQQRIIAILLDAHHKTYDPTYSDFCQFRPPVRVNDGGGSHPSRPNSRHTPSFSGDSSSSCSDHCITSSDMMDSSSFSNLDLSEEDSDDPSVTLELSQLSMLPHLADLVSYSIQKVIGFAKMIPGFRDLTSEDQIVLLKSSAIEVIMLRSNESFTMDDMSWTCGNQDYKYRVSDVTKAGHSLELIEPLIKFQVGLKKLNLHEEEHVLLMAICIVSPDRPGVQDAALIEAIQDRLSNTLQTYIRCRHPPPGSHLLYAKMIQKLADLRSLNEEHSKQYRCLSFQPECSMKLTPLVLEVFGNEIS
Sequence of Thyroid hormone receptor beta (Homo sapiens) (P10828 whole entry, looked up): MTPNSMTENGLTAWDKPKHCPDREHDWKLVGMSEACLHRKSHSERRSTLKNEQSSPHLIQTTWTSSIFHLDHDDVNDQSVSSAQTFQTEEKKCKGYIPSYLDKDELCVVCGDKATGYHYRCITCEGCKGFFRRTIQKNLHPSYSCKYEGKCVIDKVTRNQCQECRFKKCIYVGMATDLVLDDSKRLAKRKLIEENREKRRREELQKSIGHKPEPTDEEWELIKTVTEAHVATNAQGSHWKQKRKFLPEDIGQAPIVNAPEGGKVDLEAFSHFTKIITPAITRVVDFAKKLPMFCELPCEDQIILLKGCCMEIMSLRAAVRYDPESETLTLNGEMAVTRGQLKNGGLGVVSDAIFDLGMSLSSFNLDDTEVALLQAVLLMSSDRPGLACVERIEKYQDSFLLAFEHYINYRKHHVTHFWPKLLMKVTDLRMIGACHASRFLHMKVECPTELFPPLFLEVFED
Sequence of Voltage-gated inwardly rectifying potassium channel KCNH2 (Homo sapiens) (Q12809 whole entry, looked up): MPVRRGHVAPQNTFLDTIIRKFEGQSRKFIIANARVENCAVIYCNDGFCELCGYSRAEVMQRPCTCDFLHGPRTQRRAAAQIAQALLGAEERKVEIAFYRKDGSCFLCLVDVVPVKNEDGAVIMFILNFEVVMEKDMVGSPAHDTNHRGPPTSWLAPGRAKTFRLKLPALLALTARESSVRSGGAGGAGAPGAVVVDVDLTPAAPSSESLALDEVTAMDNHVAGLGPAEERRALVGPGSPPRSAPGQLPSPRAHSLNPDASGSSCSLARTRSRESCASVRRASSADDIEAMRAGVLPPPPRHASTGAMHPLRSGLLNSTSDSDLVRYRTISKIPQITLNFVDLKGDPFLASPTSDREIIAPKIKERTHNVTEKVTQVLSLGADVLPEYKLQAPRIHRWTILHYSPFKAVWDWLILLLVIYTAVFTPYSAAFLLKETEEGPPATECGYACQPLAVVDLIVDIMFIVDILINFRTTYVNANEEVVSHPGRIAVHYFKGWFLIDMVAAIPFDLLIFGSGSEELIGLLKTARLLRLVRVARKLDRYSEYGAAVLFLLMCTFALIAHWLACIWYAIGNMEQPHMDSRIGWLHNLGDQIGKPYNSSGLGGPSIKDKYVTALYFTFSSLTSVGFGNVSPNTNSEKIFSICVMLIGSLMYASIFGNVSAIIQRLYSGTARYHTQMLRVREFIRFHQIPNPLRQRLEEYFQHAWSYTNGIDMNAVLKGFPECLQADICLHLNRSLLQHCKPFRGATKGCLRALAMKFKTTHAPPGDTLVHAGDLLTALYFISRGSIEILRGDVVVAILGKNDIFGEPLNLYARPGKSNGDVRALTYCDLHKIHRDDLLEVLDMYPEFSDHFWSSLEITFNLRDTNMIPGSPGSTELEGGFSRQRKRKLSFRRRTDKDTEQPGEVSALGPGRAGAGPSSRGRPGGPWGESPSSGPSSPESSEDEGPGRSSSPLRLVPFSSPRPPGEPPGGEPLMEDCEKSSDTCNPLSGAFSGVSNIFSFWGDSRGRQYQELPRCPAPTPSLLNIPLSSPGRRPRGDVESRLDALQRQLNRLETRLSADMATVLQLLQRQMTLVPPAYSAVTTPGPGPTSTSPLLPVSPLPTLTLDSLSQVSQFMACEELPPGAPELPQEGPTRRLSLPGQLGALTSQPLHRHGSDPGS

For the compound `O=C(O)c1cccc([N+](=O)[O-])c1`, the activation in [1] is 3.85% (inactive); in assay [14] it was -1.71% (inactive) and -6.43% (inactive); in assay [15], -1.01% (inactive) and -3.15% (inactive). Moreover, the result in [2], in assay [5], in [6], in [8] and in assay [9] was inactive. Besides, the max response in [3] is 27.4% and 43.1%; in assay [7] it was -11.3% and -11.9%; in [10], -5.28% and -12.1%. Further, the Potency entry in assay [4], in assay [12] and in [13] was “inactive” throughout. The activity change % (negative = inhibition) in [11] was 3.98% (inactive) and -3.17% (inactive).

Consider `CC/C=C/C#N`, for which the activation is -1.94% (inactive) in assay [1], -0.654% (inactive) in assay [14] and -2.54% (inactive) in assay [15]. The result in assay [2], in [5], in assay [6], in assay [16], in assay [17] and in assay [8] was inactive. Besides, in assay [9], the result was inactive. The max response in [3] is 12.5%; in assay [7] it was -6.67%; in [10], -0.89%; in assay [18], 10.5% (inactive). Moreover, the Potency entry in [4], in assay [12] and in assay [13] was “inactive” each time. In addition, in assay [11], the activity change % (negative = inhibition) is 3.84% (inactive).

Regarding `ICCc1ccccc1`, the activation is -2.34% (inactive) in assay [1], -3.45% (inactive) in assay [14] and -1.75% (inactive) in assay [15]. Also, the outcome in assay [2], in assay [5], in [16], in [17], in [8] and in assay [9] was inactive. In addition, the max response in assay [3] was 13.6%; in assay [7] it was 3.08%; in assay [10], -3.71%; in [18], 22.3% (inactive). Moreover, the Potency result in assay [4], in assay [12] and in assay [13] was “inactive” each time. Besides, the activity change % (negative = inhibition) in assay [11] was 3.09% (inactive).

For `NC(=O)/N=N/C(N)=O`, the figures for the activation in [1], in assay [14] and in assay [15] were 7.65% (inactive), -0.505% (inactive) and 2.36% (inactive), respectively. The result in [2], in [5], in assay [6], in assay [17], in assay [8] and in assay [9] was inactive. In addition, the max response is -25.3% in [3], -17.5% in assay [7] and -9.97% in [10]. Besides, the Potency result in assay [4] and in [12] was “inactive” each time.

For the compound `CC(=O)Nc1ccccc1C`, the activation in [1] was -4.6% (inactive); in assay [14], 0.555% (inactive); in assay [15] it was -0.805% (inactive). Further, the outcome in [2], in assay [5], in assay [6], in assay [16], in assay [17] and in assay [8] was inactive. For the same compound, in assay [9], the outcome was inactive. Besides, the max response was 8.94% in assay [3], -2.35% in [7], -11.2% in assay [10] and 2.75% (inactive) in [18]. Also, the Potency result in [4], in assay [12] and in assay [13] was “inactive” throughout. Moreover, the activity change % (negative = inhibition) in assay [11] was 4.18% (inactive).

Consider `CCCCC(CC)CO` (stereo unspecified), for which the activation was -4.31% (inactive) in assay [1], -4.64% (inactive) in [14] and -1.43% (inactive) in [15]. Further, the outcome in assay [2], in [5], in assay [16], in [17], in assay [8] and in [9] was inactive. For the same compound, the max response in assay [3] was -4.39%; in assay [7] it was -6.11%; in assay [10], -1.2%; in assay [18], 16% (inactive). Besides, the Potency result in assay [4], in [12] and in assay [13] was “inactive” in each case. In addition, the activity change % (negative = inhibition) in assay [11] is -6.25% (inactive).

For the compound `CC(N)CN` (stereo unspecified), the activation in assay [1] was -2.03% (inactive); in assay [14] it was -0.238% (inactive); in [15], 0.0382% (inactive). Moreover, the outcome in assay [2], in assay [5], in assay [16], in assay [17], in assay [8] and in assay [9] was inactive. In addition, the max response was 4.9% in assay [3], -2.32% in assay [7], -2.44% in assay [10] and 12.6% (inactive) in [18]. Moreover, the Potency entry in [4], in assay [12] and in [13] was “inactive” each time. Further, in assay [11], the activity change % (negative = inhibition) was -4.82% (inactive).
